Assay [1] is described as follows: compound effects on lung adenocarcinoma cell viability – A549, calcein-AM fluorescence, 48 h, basal, profiling panel (AID 1162). Note: test concentration not given here. To be noted: higher = more signal.
Assay [2] in a line: compound effects on differentiated 3T3-L1 adipocyte viability – cell-based, 3T3-L1 adipocytes, calcein-AM fluorescence, 48 h, basal, profiling panel (AID 1163). Note: test concentration not given here. The note with it: 3T3-L1 adipocytes viability, higher = more signal.
A short description of assay [3]: compound effects on hepatocellular carcinoma cell viability – HepG2, calcein-AM fluorescence, 48 h, basal, profiling panel (AID 1164). Note: test concentration not given here. To be noted: higher = more signal.
Assay [4] can be described thus: compound effects on multiple myeloma cell viability – MM1S, calcein-AM fluorescence, 48 h, basal, profiling panel (AID 1165).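 Note: viability of MM1S multiple myeloma cells under basal unstimulated conditions; test concentration not given here.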 To be noted: higher = more signal.
Assay [5] can be described thus: calcein-AM signal in unstimulated myeloma cells – cell-based, calcein-AM fluorescence, 48 h, PK04 Diversity Set, profiling panel (AID 1166).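 Note: cells grown under basal conditions without added stimulus; test concentration not given here.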 The note with it: RPMI8226 myeloma viability, higher = more signal.
Assay [6] can be described thus: JC-1 mitochondrial signal, unstimulated HepG2 cells – cell-based, JC-1 fluorescence, 24 h, 100 nL compound, profiling panel (AID 1167). Note: test concentration not given here. To be noted: HepG2 mitochondrial potential, higher = more signal.
Assay [7] is described as follows: JC-1 mitochondrial signal, unstimulated adipocytes – cell-based, JC-1 fluorescence, 3T3-L1 adipocytes, 24 h, 100 nL compound, profiling panel (AID 1168). Note: test concentration not given here. To be noted: JC-1 mitochondrial fluorescence, higher = more signal, called active from +8 up or from −8 down.
Assay [8] in a line: JC-1 mitochondrial signal, unstimulated myeloma cells – cell-based, JC-1 fluorescence, RPMI8226, 24 h, 100 nL compound, profiling panel (AID 1169). Note: test concentration not given here. To be noted: JC-1 mitochondrial potential fluorescence, higher = more signal.
Assay [9] can be described thus: JC-1 mitochondrial signal, unstimulated MM1S myeloma – cell-based, JC-1 fluorescence, 24 h, 100 nL compound, profiling panel (AID 1170). Note: test concentration not given here. To be noted: MM1S mitochondrial potential, higher = more signal.
A short description of assay [10]: resazurin metabolic signal in A549 cells – cell-based, resazurin fluorescence, 24 h, PK04 Diversity Set, profiling panel (AID 1171). Note: test concentration not given here. The note with it: A549 viability, higher = more signal, called active from +8 up or from −8 down.
A short description of assay [11]: resazurin metabolic signal in HepG2 cells – cell-based, resazurin fluorescence, 24 h, PK04 Diversity Set, profiling panel (AID 1172). Note: test concentration not given here. The note with it: HepG2 viability, higher = more signal.
A short description of assay [12]: budding yeast growth changes without added modifier – OD600, strain BY4716, 24 h, basal condition, primary screen (AID 1173). The note with it: S. cerevisiae BY4716 growth, OD600, 24 h; higher = more signal, called active from +8 up or from −8 down.
Assay [13] can be described thus: viability profiling in MM1S myeloma cells – cell-based, resazurin fluorescence, basal, 24 h, PK04 Diversity Set, profiling panel (AID 1174). Note: test concentration not given here. To be noted: higher = more signal, called active from +8 up or from −8 down. A general note: The colour change of resazurin is a common sign of viable cells or microbes.
Assay [14] addresses Dihydroorotate dehydrogenase (quinone), mitochondrial (Plasmodium falciparum (isolate 3D7)) (UniProt Q08210). As to the kind of experiment: inhibition of P. falciparum DHODH – biochemical, C-terminal His tag, absorbance 600 nm, primary screen (AID 1175).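 Note: recombinant parasite enzyme with a five histidine tag at its C terminus; test concentration not given here.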 To be noted: PfDHODH enzyme, DCIP absorbance 600 nm; higher = more signal, called active from +8 up or from −8 down.
The nature of assay [15]: inhibition of PAO1 biofilm formation – strain PAO1, LB-PBS medium, absorbance 600 nm, primary screen (AID 1176). Note: test concentration not given here. To be noted: P. aeruginosa PAO1 growth/biofilm, A600, 12 h; higher = more signal.
The nature of assay [16]: growth modulation of vineyard yeast isolate – strain RM11-1a, OD600, basal, 24 h, primary screen (AID 1177).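 Note: cultures grown under basal conditions with no added stressor; test concentration not given here.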 The note with it: S. cerevisiae RM11-1a growth, OD600, 24 h; higher = more signal, called active from +8 up or from −8 down.
The nature of assay [17]: growth of efflux-deficient E. coli DRC39 – strain DRC39, OD650, 24 h, E. coli filamentation inducers, primary screen (AID 1178).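 Note: growth measured as culture turbidity by optical density at 650 nm; test concentration not given here.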 To be noted: E. coli DRC39 acrAB, higher = more signal, called active from +8 up or from −8 down.
The nature of assay [18]: growth of efflux-deficient E. coli DRC39 – strain DRC39, OD650, 48 h, E. coli filamentation inducers, primary screen (AID 1179).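 Note: screen aims at cell division blockers that make cells filament.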 The note with it: E. coli DRC39 delta-acrAB growth, higher = more signal, called active from +8 up or from −8 down.
A short description of assay [19]: viability profiling in RPMI8226 myeloma cells – cell-based, resazurin fluorescence, basal, 24 h, PK04 Diversity Set, profiling panel (AID 1180).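 Note: RPMI8826 multiple myeloma cell line at 5000 cells per well; test concentration not given here.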 To be noted: higher = more signal.
Assay [20] deals with E3 ubiquitin-protein ligase XIAP (Homo sapiens) (UniProt P98170). Put plainly: small molecules binding XIAP protein – biophysical, small-molecule microarray, fluorescence 635 nm, primary screen (AID 1181).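 Note: score merges 667 nm emission and signal to noise over triplicate slides.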 To be noted: higher = more signal.

The source made the active and inactive calls. Unless noted, the rule behind the calls is not given here.

E3 ubiquitin-protein ligase XIAP (Homo sapiens), sequence (P98170 whole entry, looked up): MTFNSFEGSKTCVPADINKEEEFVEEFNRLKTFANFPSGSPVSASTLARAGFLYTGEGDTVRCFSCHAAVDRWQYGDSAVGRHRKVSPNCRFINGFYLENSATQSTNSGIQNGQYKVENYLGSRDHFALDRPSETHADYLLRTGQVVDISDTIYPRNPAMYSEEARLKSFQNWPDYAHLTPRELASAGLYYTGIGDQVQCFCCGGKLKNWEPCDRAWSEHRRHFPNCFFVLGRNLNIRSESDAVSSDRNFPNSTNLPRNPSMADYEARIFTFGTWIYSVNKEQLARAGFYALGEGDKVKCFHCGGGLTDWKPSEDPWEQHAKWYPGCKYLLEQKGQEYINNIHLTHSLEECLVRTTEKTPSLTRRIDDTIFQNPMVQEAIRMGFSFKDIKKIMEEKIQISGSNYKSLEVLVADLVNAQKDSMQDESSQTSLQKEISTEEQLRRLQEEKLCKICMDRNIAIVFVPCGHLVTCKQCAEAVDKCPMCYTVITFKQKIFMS
Dihydroorotate dehydrogenase (quinone), mitochondrial (Plasmodium falciparum (isolate 3D7)), sequence (Q08210 whole entry, looked up): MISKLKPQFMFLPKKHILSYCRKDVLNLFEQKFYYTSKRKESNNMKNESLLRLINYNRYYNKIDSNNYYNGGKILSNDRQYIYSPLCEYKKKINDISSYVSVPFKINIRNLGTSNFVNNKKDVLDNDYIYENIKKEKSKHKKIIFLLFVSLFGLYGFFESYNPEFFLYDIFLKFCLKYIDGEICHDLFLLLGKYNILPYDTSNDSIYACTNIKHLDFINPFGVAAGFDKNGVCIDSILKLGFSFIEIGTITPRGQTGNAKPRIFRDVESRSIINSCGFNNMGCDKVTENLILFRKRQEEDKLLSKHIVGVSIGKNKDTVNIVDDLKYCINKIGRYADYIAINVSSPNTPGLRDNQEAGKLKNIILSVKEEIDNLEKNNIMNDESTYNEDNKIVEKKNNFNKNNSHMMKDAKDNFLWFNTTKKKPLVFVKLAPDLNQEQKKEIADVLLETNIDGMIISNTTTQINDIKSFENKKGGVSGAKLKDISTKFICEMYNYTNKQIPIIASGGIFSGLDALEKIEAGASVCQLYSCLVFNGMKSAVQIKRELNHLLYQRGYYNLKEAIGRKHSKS

Consider `C=C1C(=O)C=C2CN(C(=O)c3ccccc3)[C@@](Cc3ccc(F)cc3)(C(=O)OC)[C@@H]12`, for which the z-score in assay [1] is -3.89; in assay [2], -1.94; in assay [3] it was -5.62; in assay [4] it was -3.36; in [5] it was -4.73; in assay [6] it was -3.92. For the same compound, the z-score is 3.42 (inactive) in [7]; -0.764 in assay [8]; -2.82 in assay [9]; -7 (inactive) in assay [10]; -6.48 in assay [11]; -11.8 (active) in assay [12]. For the same compound, the z-score in [13] was -9.98 (active); in [15], 0.439 (inactive); in [16] it was -2.19 (inactive); in assay [17] it was 0.322 (inactive); in assay [18], -1.8 (inactive); in assay [19], -7.28. The composite z-score in assay [14] was -1.67 (inactive); in assay [20], 0.154.

For `COC(=O)C1(CC(C)C)C=C2C(=C(C)C(=O)C2C)CN1` (stereo not given), the z-score was -1.23 in assay [1]; -0.291 in [2]; -1.14 in assay [3]; -0.945 in assay [4]; -1.77 in [5]; -1.04 in [6]. Further, the z-score in [7] was -1.83 (inactive); in assay [8] it was 0.147; in [9], -0.92; in assay [10], -0.726 (inactive); in assay [11], -1.23; in assay [12], 1.84 (inactive). The z-score in assay [13] was -1.78 (inactive); in assay [15], 0.715 (inactive); in [16] it was 0.386 (inactive); in assay [17], -0.43 (inactive); in assay [18], -0.078 (inactive); in [19] it was -1.8. The composite z-score was -1.11 (inactive) in [14] and 0.0408 in [20].

As for `C[C@]1(C(=O)NC2CC2)c2ccccc2C(=O)N(Cc2cc(F)cc(C(F)(F)F)c2)[C@H]1c1ccc(CO)cc1`, the z-score in assay [1] was -0.685; in assay [2] it was 0.274; in assay [3], 0.0046; in assay [4] it was 0.0749; in [5], -0.237; in assay [6], 1.2. The z-score in assay [7] is 0.0232 (inactive); in [8] it was 0.107; in assay [9] it was -0.328; in assay [10], 1.79 (inactive); in assay [11], 1.53; in assay [12], 0.411 (inactive). The z-score in [13] was 0.872 (inactive); in assay [15], -0.646 (inactive); in assay [16], 1.34 (inactive); in [17] it was 0.425 (inactive); in assay [18], 0.401 (inactive); in assay [19], 1.04. The composite z-score in assay [14] was 0.712 (inactive); in assay [20], 0.195.

Regarding `Cc1ccc(S[C@]2(C(=O)NCc3ccccc3)CC(=O)N(Cc3ccccc3Cl)[C@@H]2c2ccc(CO)cc2)cc1`, the z-score was -0.643 in assay [1]; 0.9 in assay [2]; 0.191 in assay [3]; 0.0218 in assay [4]; -1.25 in [5]; 0.0273 in assay [6]. The z-score in assay [7] is -0.537 (inactive); in [8], -0.517; in assay [9] it was 0.666; in [10] it was 0.0338 (inactive); in [11], -1.46; in assay [12], -0.288 (inactive). Moreover, the z-score is 0.464 (inactive) in [13]; 0.338 (inactive) in assay [15]; 0.884 (inactive) in assay [16]; -0.545 (inactive) in [17]; -0.756 (inactive) in assay [18]; 0.335 in [19]. The composite z-score in assay [14] was 0.429 (inactive); in [20] it was 0.0623.

Consider `C=CCNC(=O)[C@@H]1[C@H]2C(=O)O[C@H](c3ccccc3)[C@H](c3ccccc3)N2[C@H](c2ccc(OCCO)cc2)[C@@]12C(=O)Nc1ccc(C#CCNC(N)=O)cc12`, for which the z-score in assay [1] was -0.842; in [2], 0.274; in assay [3], -0.397; in [4], 0.0041; in assay [5] it was 0.155; in [6], -0.921. Further, the z-score in assay [7] was -0.962 (inactive); in assay [8] it was 0.672; in [9], 1.23; in assay [10] it was 0.36 (inactive); in [11], -0.0448; in assay [12], 1.23 (inactive). Further, the z-score in assay [13] is -0.286 (inactive); in assay [15], 1.18 (inactive); in assay [16], 1.06 (inactive); in assay [17], 0.0047 (inactive); in assay [18] it was -0.568 (inactive); in assay [19] it was 0.671. In addition, the composite z-score in assay [14] is -0.157 (inactive); in assay [20] it was 0.129.

On to `C#CCN(C(=O)OC(C)(C)C)[C@H](CO)c1ccccc1`, for which the z-score in [1] was -0.413; in assay [2], -0.24; in assay [3], -1.51; in [4], -0.404; in assay [5] it was -0.404; in [6], -1.16. Further, the z-score in [7] was 0.0135 (inactive); in [8], 0.136; in [9], -0.125; in assay [10] it was 0.659 (inactive); in assay [11], 0.739; in assay [12], -7.87 (inactive). The z-score is -0.351 (inactive) in assay [13]; -0.234 (inactive) in assay [15]; -0.184 (inactive) in [16]; 0.47 (inactive) in [17]; -0.652 (inactive) in assay [18]; -0.336 in assay [19]. The composite z-score in assay [14] is -0.2 (inactive); in assay [20] it was -0.005.

Turning to `COC(=O)[C@@]1(Cc2ccc(F)cc2)[C@H]2c3cc(C(=O)N(C)C)n(CCF)c3C[C@H]2CN1C(=O)c1ccccc1`, the z-score in [1] is -0.063; in assay [2] it was -0.138; in [3], 0.121; in assay [4], 0.066; in assay [5], 0.266; in assay [6], -0.0126. The z-score is 0.696 (inactive) in [7]; -0.37 in [8]; 0.328 in [9]; -0.957 (inactive) in assay [10]; 0.0085 in assay [11]; 0.0276 (inactive) in assay [12]. Moreover, the z-score in assay [13] was -0.182 (inactive); in assay [15], 0.7 (inactive); in [16], -0.5 (inactive); in assay [17] it was 0.783 (inactive); in assay [18], 0.459 (inactive); in assay [19], 0.034. The composite z-score was -0.54 (inactive) in assay [14] and 0.179 in assay [20].

With `COCCOC(=O)N1C(=O)[C@@]2(c3cc(C#CC4=CCCCC4)ccc31)[C@H](c1ccc(O)cc1)N1[C@H](c3ccccc3)[C@H](c3ccccc3)OC(=O)[C@H]1[C@@H]2C(=O)N1CCc2cc(OC)c(OC)cc2C1`, the z-score in [1] was -0.565; in [2], -0.154; in [3] it was -0.493; in assay [4] it was 0.0055; in assay [5] it was -1.33; in assay [6], 0.0573. In addition, the z-score in assay [7] was 1.8 (inactive); in assay [8], -1.11; in [9], -0.432; in assay [10], 0.0836 (inactive); in assay [11], 0.291; in assay [12] it was 0.0658 (inactive). Further, the z-score is -0.671 (inactive) in assay [13]; 0.902 (inactive) in assay [15]; 0.432 (inactive) in assay [16]; -0.184 (inactive) in assay [17]; -0.119 (inactive) in [18]; -0.161 in assay [19]. In addition, the composite z-score in assay [14] was -0.0425 (inactive); in assay [20], -0.0434.

As for `COC(=O)C(CC#Cc1ccc2c(c1)[C@]1(C(=O)N2)[C@H](c2ccc(OCCO)cc2)N2[C@H](c3ccccc3)[C@H](c3ccccc3)OC(=O)[C@H]2[C@@H]1C(N)=O)C(=O)OC`, the z-score is -0.729 in [1]; 0.251 in [2]; -0.188 in assay [3]; -2.2 in assay [4]; -1.68 in [5]; -0.68 in assay [6]. In addition, the z-score was 0.81 (inactive) in assay [7]; -1.12 in [8]; -0.927 in assay [9]; -0.0032 (inactive) in assay [10]; -0.156 in [11]; 1.17 (inactive) in assay [12]. The z-score in [13] is -0.551 (inactive); in assay [15], 2.88 (inactive); in assay [16] it was 2.32 (inactive); in [17] it was 0.448 (inactive); in assay [18], 0.287 (inactive); in assay [19] it was -1.43. Besides, the figures for the composite z-score in assay [14] and in assay [20] were -1.24 (inactive) and 0.13, respectively.
